Screening data as filed in PubChem BioAssay.
This is a sample that favours compounds with a hit; in the whole collection about 4.8% have one here.
D3 antag: qHTS of D3 Dopamine Receptor Antagonist: qHTS. D(3) dopamine receptor (Homo sapiens), P35462. D3R cells, DiscoveRx beta-arrestin luminescence, antagonist mode; hits give low values. max response, negative = inhibition, %. actives 2.5% (n = 360,000); in the data active = max response below about -50%; inconclusive = no clear call, values can overlap the other calls
Target sequence (P35462 whole entry, looked up): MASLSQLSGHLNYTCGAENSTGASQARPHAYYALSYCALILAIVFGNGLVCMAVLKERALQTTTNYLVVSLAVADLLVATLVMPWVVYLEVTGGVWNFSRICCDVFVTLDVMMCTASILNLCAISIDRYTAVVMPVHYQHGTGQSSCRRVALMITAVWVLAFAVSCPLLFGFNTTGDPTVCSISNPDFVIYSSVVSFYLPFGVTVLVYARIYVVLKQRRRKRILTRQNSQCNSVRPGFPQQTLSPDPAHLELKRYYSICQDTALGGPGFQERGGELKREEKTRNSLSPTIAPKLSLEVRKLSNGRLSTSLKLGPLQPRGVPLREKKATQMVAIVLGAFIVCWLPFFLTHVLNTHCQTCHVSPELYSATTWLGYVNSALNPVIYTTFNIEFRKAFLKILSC
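Cells plated overnight at 1500 cells/well, then exposed to library compounds with dopamine controls for 90 minutes at 37 degrees C. DiscoveRx reagent added for 30–60 minutes at room temperature; luminescence read, quantitative HTS format.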
D3 ag: qHTS of D3 Dopamine Receptor Agonist: qHTS | D(3) dopamine receptor (Homo sapiens), P35462 | D3R DiscoveRx beta-arrestin cells, luminescence, 90 min | max activation, % | actives 0.58% (n = 410,000) | AID 652048, 2013; in the data active = max activation above about 30%
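Agonist mode: compounds and dopamine controls were applied to plated cells for 90 min at 37 degrees C after an overnight attachment at 1500 cells/well. Luminescent read-out followed 30 - 60 minutes at room temperature with DiscoveRx detection reagent.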
TGFb inhibitor: qHTS for Inhibitors of TGF-b; HepG2 CAGA-GFP TGF-b/SMAD3 reporter, GFP fluorescence, 18 h; TGF-beta stimulated, 500 pg/mL final; Potency, µM (highest dose often 46.1 µM), hits mostly inhibitors; actives 1.2% (n = 410,000); AID 588855, 2011; also: nearly all actives have a fitted effect of over 65% in size
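Using HEPG2 CAGA-GFP reporter cells at 1000 cells/well, we pinned test compounds, stimulated with recombinant TGF-beta (500 pg/mL final) and measured total well GFP after 18 h.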
HepG2 viability: qHTS for Inhibitors of TGF-b: Cytotox Counterscreen; HepG2 CAGA-GFP viability, ATP luminescence, 18 h; Potency, µM (doses to about 46.1 µM), usual class: cytotoxic; actives 0.76% (n = 410,000); AID 588856, 2011
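HepG2 CAGA-GFP cells (1000/well, DMEM with 1% FBS) received compound, then TGF-beta at 500 pg/mL final, and were incubated 18 hours at 37 degrees C. Viability was read by CellTiter-Glo luminescence. Media-only wells were set as complete cell-killing and DMSO as no toxicity.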
ATXN viability: Viability Counterscreen for Primary qHTS for Inhibitors of ATXN expression. S2 cells (HEK-293 line with an ATXN2-luciferase reporter) viability, CellTiter-Fluor protease fluorescence, 24 h. Potency, µM (top dose mostly 56.7 µM), actives largely listed as cytotoxic. actives 0.49% (n = 400,000). AID 651635, 2014; also: nearly all actives have a fitted effect of over 40% in size
ATXN2 expr inh: Primary qHTS for Inhibitors of ATXN expression; HEK-293 ATXN2-luciferase reporter, luminescence, 24 h; Potency, µM (doses to about 57 µM), hits mostly inhibitors; actives 0.72% (n = 360,000); AID 1745845, 2022; also: nearly all actives have a fitted effect of over 55% in size
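ATXN2-luciferase reporter cells (luciferase flanked by upstream and downstream ATXN2 gene portions) were treated 24 h at 37 °C with compounds at up to 57 uM. SteadyGlo luminescence gave expression; GF-AFC fluorescence gave viability.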
Each line names hits and unclear results; the compound was inactive in the other large screens; ! = not active in a repeat. Unless noted, calls follow the shape of the dose curve; as a rule, active = well fitted curve in the direction sought with a large enough effect; inconclusive = small, poorly fitted or top-dose-only effect, or another doubt; inactive = no such curve, though single readings can be large; an effect the other way counts as inactive or inconclusive.

O=C(c1cccs1)N1CCN(CCCc2ccccc2)CC1	D3 antag -65
CCNC(=O)CC1SC(=Nc2ccc(Cl)cc2)N(CC)C1=O (configuration not stated)	TGFb inhibitor inconclusive, HepG2 viability 13µM (no result: ATXN2 expr inh)
OCC1OC(n2cnc3c(=S)nc[nH]c32)C(O)C1O (configuration not stated)	TGFb inhibitor 10µM! (no result: D3 antag, D3 ag, ATXN viability, ATXN2 expr inh)
O=C1CC(N2CCN(C/C=C/c3ccccc3)CC2)C(=O)N1Cc1cccs1 (configuration not stated)	D3 antag -62.7
CC(C)C(NS(C)(=O)=O)c1nnc2n1CCN(Cc1ccc(C#CC(C)(C)O)cc1)CC2 (configuration not stated)	none (no result: D3 antag, D3 ag, TGFb inhibitor, HepG2 viability, ATXN2 expr inh)
C=C(C)COc1ccc(-c2n[nH]c(C)c2-c2ccc(Br)cc2)c(O)c1	TGFb inhibitor 12.6µM, HepG2 viability 14.1µM (no result: ATXN viability)
OC(c1cccc(Cl)c1)c1nc(-c2ccc(Cl)cc2)cs1 (configuration not stated)	TGFb inhibitor 13µM, HepG2 viability 13µM
COc1cccc(C(=O)N/N=C(/CCC(=O)O)c2ccccc2)c1	none
CC(C)CN(C(=O)COC(=O)C12CC3CC(CC(O)(C3)C1)C2)c1c(N)n(Cc2ccccc2)c(=O)[nH]c1=O	none (no result: ATXN2 expr inh)
O=c1oc2ccccc2cc1-c1csc(Cc2nc(-c3ccc(Br)cc3)cs2)n1	ATXN viability inconclusive
S=c1[nH]nc(-c2ccco2)n1/N=C/C=C/c1ccccc1	D3 antag -63.7, TGFb inhibitor inconclusive
O=C1CC(N(CCc2ccccc2)C(=S)Nc2ccccc2)C(=O)N1c1ccc(Br)cc1 (configuration not stated)	TGFb inhibitor inconclusive, HepG2 viability 2.2µM, ATXN viability inconclusive, ATXN2 expr inh inconclusive
CCOc1cccc(-c2c(C(=O)N/N=C/c3sccc3C)nnn2-c2nonc2N)c1	TGFb inhibitor 10µM, HepG2 viability 4.47µM (no result: ATXN2 expr inh)
CCCCn1c(SCC(=O)c2ccccc2)nc2ccsc2c1=O	D3 ag 59, TGFb inhibitor inconclusive
COc1ccc([C@H]2CC(=O)C=C(c3cccc4c3sc3ccccc34)C2)cc1OC	none
O=c1oc2c(-c3ccc([N+](=O)[O-])cc3)cc(O)cc2s1	D3 antag -56, ATXN viability inconclusive
CCCCN1CC(c2nc3ccccc3n2CCCCOc2cccc(C)c2C)CC1=O (configuration not stated)	TGFb inhibitor inconclusive, HepG2 viability 11µM, ATXN viability inconclusive, ATXN2 expr inh inconclusive (no result: D3 antag)
COc1ccc(C(=O)Nc2nnc(S(=O)(=O)N3CCCc4ccccc43)s2)cc1	TGFb inhibitor inconclusive (no result: D3 antag)
O=C(NCCN1CCC(n2c(=O)[nH]c3ccccc32)CC1)c1ccc(Cl)cc1Cl	D3 antag -91.6 (no result: TGFb inhibitor, HepG2 viability)
CCN(CC)C(=O)C1=C(C)N(CCCOC)C(=O)C(CC(=O)NC2CCCC2)C1 (configuration not stated)	none
O=C(Nc1c(C(=O)N2CCN(c3ccccc3)CC2)oc2ccccc12)c1ccc(Br)o1	none (no result: D3 antag, ATXN viability, ATXN2 expr inh)
Cc1nnc(N2CCN(C(=O)Nc3cc(F)ccc3F)CC2)c2nn(-c3ccc(Cl)cc3)c(C)c12	TGFb inhibitor inconclusive (no result: D3 antag)
Cc1ccc(S(=O)(=O)N2CCN(CC(=O)N/N=C\c3ccc(Cl)c([N+](=O)[O-])c3)CC2)cc1	TGFb inhibitor inconclusive
Cc1cccc(NC(=O)c2ccc(-n3cccn3)c([N+](=O)[O-])c2)c1	TGFb inhibitor inconclusive
CCCCCC(=O)Nc1cccc(C2=NOC3(C2)C[C@@H](C(N)=O)N(C(=O)Cc2ccc([N+](=O)[O-])cc2)C3)c1 (some centres not stated)	D3 antag -56, TGFb inhibitor inconclusive
Cc1ccc(N=Cc2cc3c(cc2[N+](=O)[O-])OCO3)cc1[N+](=O)[O-]	TGFb inhibitor inconclusive (no result: ATXN2 expr inh)
COc1cc2c(cc1OC)C(c1ccc(F)cc1)N(c1ccc(F)cc1)C(=O)C2 (configuration not stated)	none (no result: D3 antag)
NC(=O)C1=C[C@@H](c2ccc(C(F)(F)F)cc2)C[C@@H](OCc2ccc(CO)cc2)O1	D3 antag -55.7
Cc1ncc(CO)c(/C=N/Nc2ccc(C(F)(F)F)cn2)c1O	D3 antag -73.7, ATXN2 expr inh 6.31µM
COc1cccc(N2CCN(Cc3cccnc3)CC2)c1	D3 antag inconclusive
O=C1[C@@H]2Cc3ccccc3CN2C(=O)N1c1cccc(F)c1	D3 ag 37
CCOc1ccc(NC(=O)Cn2nc(CC)n3c(cc4sccc43)c2=O)cc1	none (no result: D3 antag, ATXN viability, ATXN2 expr inh)
O=C(Nc1cc(Sc2nc3ccccc3s2)cc([N+](=O)[O-])c1)c1ccccc1	TGFb inhibitor inconclusive
COc1ccc2c(c1)-c1nc(-n3ncc(C(=O)N(C)C(C)c4ccon4)c3C3CC3)ncc1CC2 (configuration not stated)	none (no result: D3 antag, D3 ag, TGFb inhibitor, HepG2 viability, ATXN2 expr inh)
CCOc1ccccc1NC(=O)CCc1c(C)nc2c(c(C)nn2-c2ccccc2)c1C	none (no result: D3 antag)
O=C(CCl)Nc1cccc(Oc2cnccn2)c1	TGFb inhibitor 16µM, ATXN viability 22µM, ATXN2 expr inh inconclusive
Cc1cc(OC(C)C(=O)N(Cc2ccc(N(C)C)cc2)Cc2ccco2)ccc1Cl (configuration not stated)	none (no result: D3 antag, TGFb inhibitor, ATXN viability, ATXN2 expr inh)
CCCN(Cc1cccs1)C(=O)Nc1cc(C)ccc1OC	none (no result: D3 antag, ATXN viability, ATXN2 expr inh)
CSc1ccccc1C(=O)N1CCc2ccc(NC(=O)c3ccccn3)cc2C1	HepG2 viability 10µM, ATXN viability inconclusive (no result: ATXN2 expr inh)
Cc1cc(C(F)F)n2nc(C(=O)Nc3ccc(F)cc3F)nc2n1	D3 antag -53.7
COc1cc(Br)cc(/C=N/NC(=O)Cc2ccc(C(F)(F)F)cc2[N+](=O)[O-])c1O	TGFb inhibitor 10µM, HepG2 viability 16µM, ATXN2 expr inh inconclusive
CCN(C(=O)CSc1nc2ccccc2n1Cc1ccc(F)cc1Cl)c1ccccc1	TGFb inhibitor inconclusive (no result: D3 antag)
Cc1cc(C)n2c(Nc3ccc(C(C)C)cc3)c(-c3ccsc3)nc2n1	TGFb inhibitor 3.5µM (no result: D3 antag, ATXN viability, ATXN2 expr inh)
O=C(NCC1CCCO1)C(=O)NCC(c1ccco1)N1CCN(c2ccccc2F)CC1 (configuration not stated)	D3 ag 50.8
